Screening results from PubChem.
Epigenetic reg – Quantitative High-Throughput Screen for Regulators of Epigenetic Control. murine LDR cells, GFP reporter derepression, 30 h. Potency, µM (series often up to 53.9 µM), without a hit: top-dose GFP activation, most hits filed as activators. actives 0.2% (n = 280,000); further: % of control where 0% means no effect; nearly all actives have a fitted effect of over 60% in size
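Readout is the number of GFP-expressing murine LDR cells, counted by cytometry following washing. Cells were treated with compound for 30 h at 37 C; the stably integrated CMV-GFP locus is normally silent.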
RORgamma inh – qHTS for inhibitors of ROR gamma transcriptional activity. Drosophila S2 Gal4-RORgamma UAS-luciferase reporter, 20 h. AID 2551, 2010. Potency, µM (series often up to 53.6 µM), without a hit: at the highest dose activity change, negative = inhibition, actives largely listed as inhibitors. actives 5.4% (n = 310,000); further: on the % scale 0 is the no-effect control and ±100 the full control effect; nearly all actives have a fitted effect of over 60% in size
Target sequence (P51450 whole entry, looked up, the tested form may be a part): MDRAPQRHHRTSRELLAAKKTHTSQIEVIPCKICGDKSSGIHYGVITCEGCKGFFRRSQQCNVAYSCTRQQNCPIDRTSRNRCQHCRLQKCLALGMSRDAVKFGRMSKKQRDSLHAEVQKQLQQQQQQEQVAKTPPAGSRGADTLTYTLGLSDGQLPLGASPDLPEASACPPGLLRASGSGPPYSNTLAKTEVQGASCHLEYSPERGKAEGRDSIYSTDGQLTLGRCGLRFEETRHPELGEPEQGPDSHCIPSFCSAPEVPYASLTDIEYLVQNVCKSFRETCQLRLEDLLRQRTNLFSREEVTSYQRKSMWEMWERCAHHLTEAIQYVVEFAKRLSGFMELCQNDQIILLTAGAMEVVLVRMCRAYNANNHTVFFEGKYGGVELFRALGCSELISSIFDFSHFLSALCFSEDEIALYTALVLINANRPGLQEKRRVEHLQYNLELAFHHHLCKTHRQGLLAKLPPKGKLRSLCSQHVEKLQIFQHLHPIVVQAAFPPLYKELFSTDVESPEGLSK
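ROR gamma transcriptional activity was tracked as Gal4-UAS luciferase output in stably transfected Drosophila Schneider cells, with compound added 1 hr before 700 uM copper sulfate induction and a 20 hr ambient-temperature incubation.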
PINK1 expr mod – A Quantitative High throughput Screen to Identify Chemical Modulators of PINK1 Expression. PINK1 immunofluorescence, high-content cytometry, 24 h. Potency, µM (titrated, usually from 76.6 µM), inactives show at the highest dose activation (PINK1 increase), usual class: activators. actives 0.2% (n = 410,000). AID 624263, 2012; active means well fitted activation curve with a large enough effect; inconclusive means small, poorly fitted or top-dose-only effect; cell line not stated here; further: % of control where 0% means no effect; nearly all actives have a fitted effect of over 65% in size
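Measures PINK1 amount and localization on or inside mitochondria by immunofluorescence. Stable cells get compounds at 5 concentrations for 24 hours before fixation and staining; CCCP controls included.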
Sfp inh – qHTS Assay for Inhibitors of Bacillus subtilis Sfp phosphopantetheinyl transferase (PPTase); Biochemical Sfp PPTase activity, qHTS; Potency, µM, for inactives: largest response in the series, negative = inhibition, most hits filed as inhibitors; actives 3.5% (n = 310,000);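 further: the enzyme is Sfp with the accession as filed and its product quenches rhodamine fluorescence; 0% = enzyme reaction without inhibitor and -100% = no enzyme wells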
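Sfp 15 nM + cpd, 15 min RT; start w/ rhodamine-CoA 5 uM, BHQ-2-YbbR 12.5 uM (final); 50 mM Hepes pH 7.6, 10 mM MgCl2, 0.01% NP-40, 0.01% BSA; read 525/598 nm at 0 and 30 min.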
Gal4-VP16 FLuc – VP16 counterscreen qHTS for inhibitors of ROR gamma transcriptional activity; AID 2546, 2010; actives 3.5% (n = 310,000); Drosophila S2 Gal4-VP16 UAS-luciferase, luminescence, 20 h; Potency, µM (titrated, usually from 53.6 µM), for inactives: at the highest dose activity, negative = inhibition, hits mostly inhibitors;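 further: Gal4-VP16 expression switched on by copper sulfate through the metallothionein promoter; on the % scale 0 is the no-effect control and ±100 the full control effect; nearly all actives have a fitted effect of over 50% in size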
ClpP mod – qHTS Assay for Activators of ClpP; ATP-dependent Clp protease proteolytic subunit (Bacillus subtilis (strain 168)), P80244; purified B. subtilis ClpP, FRET peptide cleavage, 20 min; Potency, µM (highest dose often 57.5 µM), for inactives: top-dose activity change, negative = active; actives 1.9% (n = 340,000); active means well fitted falling curve with a large enough effect; inconclusive means small, poorly fitted or top-dose-only effect; inactive means no such curve, though single readings can be large or run the other way; further: the source files actives as falling curves though it sought activators and does not explain the sign; nearly all actives have a fitted effect of over 65% in size
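FRET quenching reversal measured ClpP activation: 10 microg/mL B. subtilis ClpP at pH 8 with the FRET-FV decapeptide, read at 430 nm after 320 nm excitation. The 20-min minus 0-min signal was scaled between DMSO/no-enzyme wells and ADEP (5.8 microM final).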
Active calls of the source: *; ? = inconclusive; / = no result shown; [ ] = another dose, or the depositor's remark. Hits are enriched below; roughly 8.1% of the tested compounds scored in any of these assays. Unless noted, the call rests on the fitted dose curve; in most records, active means well fitted curve in the direction sought with a large enough effect; inconclusive means small, poorly fitted or top-dose-only effect, or another doubt; inactive means no such curve, though single readings can be large; an effect the other way counts as inactive or inconclusive. Potency means the concentration at half of the fitted maximal effect.

SMILES | Epigenetic reg | RORgamma inh | PINK1 expr mod | Sfp inh | Gal4-VP16 FLuc | ClpP mod
Cc1ccccc1N=Nc1c(O)[nH]c2ccccc12 | / | / | 1% | / | / | -5%
CCCCC(=O)NC(c1ccc(Cl)cc1Cl)c1ccc2cccnc2c1O (stereo unspecified) | / | 3.2µM* | 15% | 16% | 3.2µM* | /
Cc1ccc(-n2nnnc2SCC(=O)Nc2cccnc2Cl)cc1 | 1% | ? | 10% | 0% | 13µM* | 1%
COc1cccc(CN(C)C(=O)c2cc(-c3ccc(OC)c(OC)c3)nc3ccccc23)c1 | / | -8% | -2% | 2% | 5% | ?
NC(=O)CC(NC(=O)c1ccccc1)c1ccc(N2CCC(N3CCCC3)CC2)c([N+](=O)[O-])c1 (stereo unspecified) | / | -6% | 1% | 8% | 1% | 1%
COc1ccc2cc3c(N)nn(C(=O)c4ccccc4[N+](=O)[O-])c3nc2c1 | -1% | ? | 2% | -24% | -21% | 28µM*
Cc1[nH]n(-c2ccccc2)c(=O)c1N=Nc1nccs1 | 1% | 5.6µM* | 0%[38.3 µM] | 10% | 5.6µM* | -2%
CCc1cccc2c(C(=O)COC(=O)c3nccnc3N)c[nH]c12 | / | / | 0% | / | / | 28µM*
Cc1ccc(C(=O)NC(=S)NCC2CCCO2)cc1 (stereo unspecified) | 1% | 16µM* | -1% | 10% | -21% | -1%
CN(C)C(=O)c1ccc(N=Nc2c(O)c3ccccc3[nH]c2=O)cc1 | / | / | 1% | / | / | /
O=c1[nH]c(C2CCCCC2)nc2ccccc12 | -3% | 20% | 1% | -1% | 2% | 2%
COCCCNc1ncnc2c1c(-c1ccccc1)cn2-c1ccc(C)c(Cl)c1 | 2% | / | 1% | / | / | -1%
FC(F)(F)c1ccccc1NC(=S)N1CCCC1 | 0% | -22% | -1% | ? | 9% | /
COC(=O)C1=C(C)NC2=C(C(=O)CC(C)(C)C2)C1c1ccccn1 (stereo unspecified) | 0% | 9% | / | 1% | -19% | 28µM*
O=c1c2cc(N3CCOCC3)ccc2[nH]c(=S)n1CCCN1CCN(c2ccccc2F)CC1 | -1% | -39% | / | 13% | ? | /
O=C(Cc1ccccc1)NCCCNC(=O)Cc1ccccc1 | / | / | -6% | / | / | 28µM*
Fc1ccc(NC2=NCCCCC2)cc1 | -2% | -1% | 1% | 16% | 2% | /
O=Nc1c(O)n(Cc2cccc(Cl)c2)c2ccccc12 | -1% | 11% | -1% | 6% | -22% | -1%
O=C(N/N=C/c1ccc(Br)s1)c1ccc([N+](=O)[O-])cc1 | 2% | 0.45µM* | 4% | -3% | 0.63µM* | -2%
Cc1c(C(=O)N2CCCCC2)sc2ncnc(NCCc3ccccn3)c12 | / | / | 0% | / | / | /
O=C(Nc1ccccc1)N1CCn2c1nc1ccccc12 | 2% | 30% | -1% | 0% | 0% | -1%
O=C(O)CSc1nnc(-c2ccc(S(=O)(=O)N3CCCC3)cc2)n1Cc1ccco1 | 0% | 8% | 1%[38.3 µM] | 32µM* | 0% | -3%
Cc1ccc(C(=O)NCC#N)cc1 | 1% | -13% | -1% | 15% | -4% | /
CCOC(=O)c1sc(NC(=O)CSc2nc(C)cc(-c3ccccc3)n2)c(C#N)c1C | -1% | -18% | -1%[38.3 µM] | 8.9µM* | -5% | 1%
CC(Sc1ncnc2sc(-c3ccccc3)cc12)C(N)=O (stereo unspecified) | / | 13µM* | 1% | -14% | -25% | -6%
CC(=O)c1ccc(N=Nc2ccc(N(C)C)cc2)cc1 | -2% | -2% | -3% | -3% | -12% | /
CCCCCCSc1cccc(-c2nc3ccc(C)cn3c2NCc2ccccc2)c1 | / | / | 25µM* | / | / | 5%
Oc1ccc(CNc2ccccc2)c2cccnc12 | 1% | 16µM* | ? | 21% | 0.79µM* | 1%
